In PubChem BioAssay AID463208 (Broad Institute, 2010):
The source made the active and inactive calls.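 Rule for the calls: active = AC50 at most tenfold above the top tested concentration; inconclusive = flat fit with 30 to 70% activity, or a poor fit; inactive = AC50 over tenfold above the top dose.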

Assay: yeast HDAC inhibitors, dose response, mechanism study for Sdo1 growth activator project, cell lysate, fluorescence, yeast nuclear extract (AID 463208)
Conditions: yeast nuclear extract HDAC activity, fluorogenic substrate

AC50, inactive:
CC(=O)N(C1CCCCC1)C1C(=O)C(=O)c2ccccc2C1=O (stereo unspecified) > 50 µM, Cc1c(/C=N/NC(=O)c2cccc(F)c2)cnn1C > 50 µM, Cc1ccc(NC(=O)c2ccc(NCC3CCCO3)c([N+](=O)[O-])c2)cc1 (stereo unspecified) > 50 µM, CCN(CC)CCCNC(=O)C1CCNCC1 > 50 µM, CC(=O)N(c1ccccc1)C1C(=O)C(=O)c2ccccc2C1=O (stereo unspecified) > 50 µM, CN(C)CCCNC(=O)C1CCNCC1 > 50 µM, CC(=O)N(C)C1C(=O)C(=O)c2ccccc2C1=O (stereo unspecified) > 50 µM, O=C(COC(=O)Cc1ccsc1)Nc1ccccc1 > 50 µM, COc1ccc(-c2nc3ccccc3s2)cc1NC(=O)c1ccc(Br)o1 > 50 µM, O=C(CSc1nc(-c2ccco2)cc(C(F)(F)F)n1)NCc1cccs1 > 50 µM, Cc1ccc(Cn2c(Sc3nccc(C)n3)nc3c2c(=O)[nH]c(=O)n3C)cc1 > 50 µM, O=C(Nc1ccccc1)c1ccc(NCC2CCCO2)c([N+](=O)[O-])c1 (stereo unspecified) > 50 µM, O=C(C(c1ccccc1)c1ccccc1)N(Cc1ccco1)C1CCS(=O)(=O)C1 (stereo unspecified) > 50 µM, Cc1ccc(Cn2c(CN3CC(C)OC(C)C3)nc3c2c(=O)n(C)c(=O)n3C)cc1 (stereo unspecified) > 50 µM, Cc1ccc2c(CC(=O)NNC(=O)c3ccccc3)coc2c1 > 50 µM, Cn1c(=O)[nH]c(=O)c2c1nc(Sc1nc3ccccc3[nH]1)n2Cc1ccccc1 > 50 µM
